# Results as given in patent publication US20150152398, “Endoribonuclease and Methods of Use Thereof” (The Regents of the University of California, published 2015).
# Target: T1, TtCas6A H37A (Thermus thermophilus HB8, H37A)
# T1 chain: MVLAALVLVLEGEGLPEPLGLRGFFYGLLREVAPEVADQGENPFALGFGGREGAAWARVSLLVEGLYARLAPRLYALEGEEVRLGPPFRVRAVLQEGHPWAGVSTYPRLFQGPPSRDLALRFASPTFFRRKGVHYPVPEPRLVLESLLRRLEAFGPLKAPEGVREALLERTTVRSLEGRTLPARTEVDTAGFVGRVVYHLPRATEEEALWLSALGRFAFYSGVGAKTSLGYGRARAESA
# Test: EMSA; Kd in FIG. 24D only
# Conditions: chain copies: 2 inferred; label: 5'-32P (EMSA); hairpin; ssRNA
# Excerpt: FIG. 22 illustrates that TtCas6A and TtCas6B both cleave repeats R1 and R3 and retain their cleaved products. (A) Sequences and predicted secondary structures of T. thermophilus CRISPR repeats. Sites of cleavage are indicated with blue arrows. TtCas6e (TTHB192) cleaves repeat R2, while TtCas6A (TTHA0078) and TtCas6B (TTHB231) both cleave repeats R1 and R3. (B) Cleavage product binding affinities of TtCas6A and TtCas6B enzymes. Maltose binding protein (MBP)-fused TtCas6A or TtCas6B were bound to in 5′-radiolabelled, vitro transcribed R1 and R3 RNAs. Bound and unbound fractions were resolved by electrophoresis on a native polyacrylamide gel and visualized by phosphorimaging. The data for these and all subsequent binding assays were fit with standard binding isotherms (solid line). Error bars on each data point denote standard error of the mean (SEM) from three independent experiments. (C) Experiments to confirm single turnover. RNA cleavage assays were carried out at indicated protein:RNA ratios. RNA cleavage was monitored using denaturing polyacrylamide gel electrophoresis. The data from these and all subsequent endoribonuclease activity assays were fit with single exponential curves to yield first-order rate constants. (Top to bottom: FIG. 22A, SEQ ID NOs: 1, 2, 55).
# To test the importance of the stem sequence for substrate RNA recognition by TtCas6A, a series of EMSAs was performed using R1 repeat-derived RNAs that carried single base pair substitutions (C-G→A-U). All mutant RNAs contained the complete 5′ segment and additional two nucleotides downstream of the cleavage site. Compared to the wild-type RNA, substitution of any of the four C-G base pairs in the stem led to about five-fold decrease in affinity (FIG. 24C). This is consistent with the observation that the lower three C-G base pairs are specifically read out by Arg129. The binding defect observed upon mutation of the closing (uppermost) base pair could be due to loss of stability of the stem-loop structure, which is determined by the closing base-pair (Serra et al, 1993). To further investigate the protein determinants of RNA binding, we tested the TtCas6A mutants H37A and R129A and performed binding assays using substrates R1 and R3 (FIG. 24D).
row,Sequence,binding signal
1,GUUGCAAGGGAUUGAGCCCCGUAAGGGGAUUGCGAC,~70 fold lower affinity than WT
2,GUUGCAAACCUCGUUAGCCUCGUAGAGGAUUGAAAC,~90 fold lower affinity than WT
